The results in this text go back to PubChem BioAssay (Tox21).

A short description of assay [1]: qHTS assay to identify small molecule antagonists of the vitamin D receptor (VDR) signaling pathway - cell viability counter screen (AID 743225). Also: % is scaled to controls: 0 for no effect and ±100 for the full control effect; nearly all actives have a fitted effect of over 50% in size. The gist of the method: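 VDR-bla HEK 293T cells, 4 h pre-incubation at 37C, then compound plus 1-alpha,25-dihydroxyvitamin D3 (3 nM final) for 16 h. After the beta-lactamase FRET read, CellTiter-Glo was added to the same wells; luminescence after 30 min at room temperature.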

A short description of assay [2]: qHTS assay to identify small molecule agonists of the NFkB signaling pathway (AID 1159509; active = well fitted curve in the direction sought with a large enough effect in the signal ratio in the repeat runs, not every such curve was filed as active; the % refers to the signal ratio; also: series mostly up to about 61 µM; % is scaled to controls: 0 for no effect and ±100 for the full control effect). The gist of the method:
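Readout: FRET fluorescence, 405 nm excitation, 460/530 nm emission; beta-lactamase expression disrupts FRET. Cells: ME-180 stably carrying NF-kB-driven bla reporter. Compound exposure 5 hr, 37 C, 5% CO2.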

Assay [3] is described as follows: qHTS assay to identify small molecule agonists of the NFkB signaling pathway - cell viability counter screen (AID 1159515; calls by dose curve; also: series mostly up to about 61 µM; % is scaled to controls: 0 for no effect and ±100 for the full control effect; nearly all actives have a fitted effect of over 55% in size). The gist of the method:
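Cells are seeded (2,000 NFkB-bla ME-180 per well), rested overnight, and dosed with DMSO-dissolved compounds for 5 hr at 37 C. Viability is then read by CellTiter-Glo luminescence after 30 min at room temperature.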
(In general: In qHTS, concentration-response curves come from the screen itself.)

Assay [4] in a line: qHTS assay to identify small molecule agonists of the endoplasmic reticulum stress response signaling pathway (AID 1159516; active = well fitted activation curve with a large enough effect in the signal ratio in the repeat runs, not every such curve was filed as active; the % refers to the signal ratio; also: % is scaled to controls: 0 for no effect and ±100 for the full control effect). The gist of the method: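 Cells are seeded at 1,500 per well and incubated overnight. Compounds in DMSO are added for 5 hr at 37 C, then beta-lactamase FRET substrate for 2 hr at room temperature, and fluorescence at 460 and 530 nm is measured.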
Assay [5] is described as follows: qHTS assay to identify small molecule agonists of the endoplasmic reticulum stress response signaling pathway - cell viability counter screen (AID 1159517; calls by dose curve;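 also: HeLa cells carrying an ER stress response element beta-lactamase reporter; series mostly up to about 61 µM; % is scaled to controls: 0 for no effect and ±100 for the full control effect; nearly all actives have a fitted effect of over 50% in size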). The gist of the method: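 After overnight attachment, ESRE-bla HeLa cells were treated with Tox21 library compounds for 5 hr. CellTiter-Glo luminescence, read 30 min post-addition at room temperature, reported viability.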

The nature of assay [6]: qHTS assay to identify small molecule antagonists of the retinoid-related orphan receptor gamma (ROR-gamma) signaling pathway - cell viability counter screen (AID 1159520). Also: % is scaled to controls: 0 for no effect and ±100 for the full control effect; nearly all actives have a fitted effect of over 50% in size. The gist of the method: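 Cytotoxicity was read from cellular ATP (CellTiter-Glo luminescence) after 16 hr at 37 C with 1 uM doxycycline induction. The inducer was added 2 hr after compound transfer to Tet-on ROR gamma CHO cells.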

Assay [7] addresses Nuclear receptor ROR-gamma (Homo sapiens) (UniProt P51449). Nature of the assay: qHTS assay to identify small molecule antagonists of the retinoid-related orphan receptor gamma (ROR-gamma) signaling pathway (AID 1159521; also: nearly all actives have a fitted effect of over 50% in size; also: potency is read from the fitted curve at half-maximal effect). The gist of the method:
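Tet-on RORγ CHO cells carrying a ROR response element–luciferase reporter were pretreated with compounds for 2 h, then induced with 1 uM (final) doxycycline hyclate for 16 h at 37 C. Antagonism was read as decreased ONE-Glo luminescence.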

Assay [8] is described as follows: qHTS assay to identify small molecule agonists of the AP-1 signaling pathway - cell viability counter screen (AID 1159525; calls by dose curve; also: nearly all actives have a fitted effect of over 55% in size). The gist of the method: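 Intracellular ATP by Cell Titer Glo luminescence (30 min, RT) in the same ME-180 AP-1-bla wells after the 5 h compound exposure at 37 °C. Normalised to tetra n-octyl ammonium bromide and DMSO controls.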
Assay [9] is described as follows: qHTS assay to identify small molecule agonists of the AP-1 signaling pathway (AID 1159526; calls by dose curve; also: % is scaled to controls: 0 for no effect and ±100 for the full control effect).
Assay [10] in a line: qHTS assay to identify small molecule agonists of the RXR signaling pathway - cell viability counter screen (AID 1159529). The gist of the method:
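RXR-alpha-UAS-bla HEK 293T cells in medium with 2% charcoal-stripped FBS were preincubated 5 hr, then exposed to compounds for 16 hr at 37 C. Viability was read as CellTiter-Glo luminescence after 30 min at room temperature.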

Assay [11] can be described thus: qHTS assay to identify small molecule antagonists of the retinoic acid receptor (RAR) signaling pathway (AID 1159552). The gist of the method: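 RARE-luc C3RL4 cells; cpds + 1 uM (final) retinol, 6 hr, 37 C/5% CO2; luciferase reagent, 30 min RT, luminescence readout. Inhibitors of retinol-driven signal scored.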
A short description of assay [12]: qHTS assay to identify small molecule agonists of the retinoic acid receptor (RAR) signaling pathway (AID 1159553). Also: % is scaled to controls: 0 for no effect and ±100 for the full control effect. The gist of the method: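 Seed C3RL4 reporter cells at 1,000 per well and incubate overnight at 37 C. Add compounds in DMSO, incubate 6 hr. Add luciferase reagent, wait 30 min at room temperature, read luminescence.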
Assay [13] is described as follows: qHTS assay to identify small molecule antagonists of the retinoid acid receptor (RAR) signaling pathway - cell viability counter screen (AID 1159551). Also: % is scaled to controls: 0 for no effect and ±100 for the full control effect; nearly all actives have a fitted effect of over 35% in size. The gist of the method:
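Cells (C3RL4) are plated, incubated overnight, dosed with compound in DMSO, then given retinol at 1 uM final. After 6 h at 37 C, CellTiter-Glo is added and luminescence read following 30 min at room temperature.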

Records with an inconclusive call do not appear. A number with no mark means an inactive call. Calls of active or inactive are those of the source. Unless noted, calls follow the shape of the dose curve; as a rule, active = well fitted curve in the direction sought with a large enough effect in the repeat runs; inconclusive = weak or mixed curves; inactive = no such curve, though single readings can be large; an effect the other way counts as inactive or inconclusive.

`Cc1c(Cl)cccc1Nc1ccccc1C(=O)O`: the molecule was called inactive in [1], in assay [2], in assay [3], in [4], in [5] and in assay [8]. In addition, in [11], the call was inactive. In addition, the Potency entry in assay [6], in assay [7], in assay [9], in assay [10] and in assay [12] was “inactive” each time.

Regarding `CCCCCCCCCCCCSC#N`, the result in [1], in assay [2], in assay [3], in [4], in assay [5] and in assay [8] was inactive. Also, the call in assay [13] was inactive. Also, the Potency result in assay [6], in assay [7], in assay [9] and in [10] was “inactive” in each case.

For `CC(C(=O)O)c1ccc2c(c1)Cc1cccnc1O2` (configuration not stated), the outcome in assay [1], in assay [2], in [3], in [4], in assay [5] and in assay [8] was inactive. In assay [11], the outcome was inactive. The Potency result in [6], in assay [7], in assay [9], in [10] and in assay [12] was “inactive” each time.

Regarding `CC(C)=CCC[C@H](C)CCO`, the outcome in assay [1], in [2], in assay [3], in [4], in [5] and in assay [8] was inactive. Also, the outcome in assay [11] was inactive. The Potency entry in [6], in assay [7], in assay [9], in assay [10] and in assay [12] was “inactive” throughout.

For the molecule `CC(O)C(C)O` (configuration not stated), the call in [1], in assay [2], in assay [3], in assay [4], in assay [5] and in assay [8] was inactive. For the same molecule, in assay [13], the molecule was classed as inactive. Moreover, the Potency result in assay [6], in assay [7], in [9] and in assay [10] was “inactive” each time.

Consider `CCCCCO`, for which the call in assay [1], in assay [2], in assay [3], in assay [4], in assay [5] and in [8] was inactive. For the same molecule, the outcome in assay [13] was inactive. Besides, the Potency entry in [6], in [7], in [9] and in [10] was “inactive” throughout.

With `CC(=O)CC/C=C(\C)CC/C=C(\C)CC/C=C(\C)CCC=C(C)C`, the molecule was classed as inactive in assay [1], in assay [2], in assay [3], in assay [4], in [5] and in [8]. Moreover, in assay [13], the call was inactive. Besides, the Potency entry in [6], in assay [7], in assay [9], in assay [10] and in assay [12] was “inactive” throughout.

Turning to `COc1ccc(/C(C)=C/C(=O)O)c(OC)c1`, the call in [1], in [2], in assay [3], in assay [4], in [5] and in assay [8] was inactive. In assay [13], the outcome was inactive. The Potency entry in assay [6], in assay [7], in [9] and in [10] was “inactive” throughout.

With `CC1=C(C)C(=O)C(C(CCCCCC(=O)O)c2ccccc2)=C(C)C1=O` (configuration not stated), the molecule was called inactive in assay [1], in [2], in assay [3], in assay [4], in [5] and in assay [8]. Also, in [11], the result was inactive. The Potency result in assay [6], in [7], in assay [9], in assay [10] and in assay [12] was “inactive” each time.

As for `C=CC(O)CCCCC` (configuration not stated), the molecule was called inactive in [1], in [2], in assay [3], in assay [4], in assay [5] and in assay [8]. The result in assay [13] was inactive. Moreover, the Potency result in [6], in [7], in assay [9] and in [10] was “inactive” in each case.

Take `CCN(CC)CC(=O)OCC(=O)[C@@]1(O)CC[C@H]2[C@@H]3CCC4=CC(=O)CC[C@]4(C)[C@H]3[C@@H](O)C[C@@]21C`: the call in assay [1], in assay [2], in assay [3], in [4], in assay [5] and in [8] was inactive. Besides, the result in assay [11] was inactive. Besides, the Potency entry in assay [6], in [7], in assay [9], in [10] and in assay [12] was “inactive” throughout.

As to `O=C(O)CNc1ccccc1`, the result in [1], in [2], in [3], in assay [4], in assay [5] and in assay [8] was inactive. Also, the result in assay [13] was inactive. Further, the Potency entry in assay [6], in assay [7], in assay [9] and in assay [10] was “inactive” throughout.

Turning to `C1CCN(CN2CCCCC2)CC1`, the outcome in [1], in assay [2], in assay [3], in assay [4], in [5] and in assay [8] was inactive. Moreover, in assay [13], the call was inactive. Moreover, the Potency result in [6], in [7], in assay [9] and in assay [10] was “inactive” in each case.

With `C[C@]12CCC(=O)C=C1[C@@H]1C[C@@H]1[C@H]1[C@@H]3[C@@H]4C[C@@H]4[C@@]4(CCC(=O)O4)[C@@]3(C)CC[C@@H]12`, the result in assay [1], in assay [2], in assay [3], in assay [4], in [5] and in assay [8] was inactive. Also, the result in assay [13] was inactive. Moreover, the Potency entry in assay [6], in assay [9], in assay [10] and in assay [12] was “inactive” each time. Further, the Potency in assay [7] was 7.5 µM (active).

Regarding `Clc1cccc(C(c2ccc3nc[nH]c3c2)n2ccnc2)c1` (configuration not stated), the result in assay [1], in assay [2], in assay [3], in [4], in assay [5] and in assay [8] was inactive. Besides, the molecule was called inactive in [13]. The Potency result in [6], in assay [7], in [9] and in [10] was “inactive” each time.

Take `O=C(OCCCCCOC(=O)c1ccccc1)c1ccccc1`: the molecule was called inactive in [1], in assay [2], in assay [3], in [4], in [5] and in assay [8]. For the same molecule, in [13], the result was inactive. Besides, the Potency result in [6], in [7], in assay [9] and in [10] was “inactive” in each case.

Take `c1ccc(CN(Cc2ccccc2)Cc2ccccc2)cc1`: the outcome in assay [1], in assay [2], in assay [3], in assay [4], in [5] and in assay [8] was inactive. For the same molecule, in assay [13], the molecule was classed as inactive. Further, the Potency entry in [6], in [7], in assay [9] and in assay [12] was “inactive” in each case.

Turning to `FC(F)(Cl)C(F)(Cl)Cl`, the outcome in [2], in assay [3], in [4] and in [5] was inactive. Besides, the Potency result in [6], in [7], in assay [9] and in [10] was “inactive” each time.

For the molecule `CC(C)(C)NCC(O)COc1ccc(NC(=O)NC2CCCCC2)cc1` (configuration not stated), the outcome in [1], in assay [2], in [3], in assay [4], in [5] and in assay [8] was inactive. Besides, the molecule was called inactive in [13] and in assay [11]. Further, the Potency entry in assay [6], in [7] and in [9] was “inactive” each time.

Consider `O=C(O)c1ccc2c(c1)nc(C(=O)NC1CCN(C3CC3)CC1)n2Cc1cc(-c2ccc(Cl)s2)on1`, for which the outcome in [1], in [2], in assay [3], in assay [4] and in assay [5] was inactive. The activity, negative = cytotoxicity in [6] is -12.3% [at 19 µM]. In assay [7], the activity change, negative = inhibition is -14.3% [at 19 µM]. Moreover, the viability change, negative = cytotoxic in [8] was 0.765% [at 15.8 µM]. For the same molecule, the activation in assay [9] is -0.694% [at 15.8 µM]. Moreover, in [13], the activity change, negative = cytotoxicity is 0.727% [at 19 µM].

For the molecule `O=S(=O)(O)c1cc(Cl)c(Cl)cc1Cl`, the molecule was classed as inactive in [2], in assay [3], in assay [4] and in [5]. Moreover, the Potency entry in assay [6], in assay [7], in assay [9] and in assay [10] was “inactive” in each case.

With `O=C(Cl)c1ccc(F)c(Cl)c1`, the call in assay [1], in assay [2], in assay [3], in assay [4], in [5] and in assay [8] was inactive. In assay [13], the result was inactive. Moreover, the Potency result in assay [6], in [7], in assay [9] and in [12] was “inactive” throughout.
